# Where a name gives a salt, the structure may show the parent alone.
# Assays:
# Details in all cases: treatment time: 24 h
# A549-ACTB-RAB5A [1] = test: lowest phenotypically active concentration; higher = less potent
# In short: (§1)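 Fifteen gene-edited A549, HepG2 and WPMY1 reporter lines (BFP segmentation plus GFP and RFP/FusionRed markers) were treated at 0.3, 1, 3 or 9 µM for 24 h, four wells each, then imaged live. Live-cell features per well were normalised to DMSO control wells. Deviation required ≥3 of 4 wells beyond the 95th percentile of DMSO Euclidean distances, and reproducibility required median replicate Pearson correlation above the 95th percentile of non-replicates. Phenotypic activity needed both criteria.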
# A549-TUBA1B-RELA [2] = test: as above
# In short: as §1
# HepG2-ACTB-RAB5A [3] = test: as above
# In short: as §1
# WPMY1-GM130-SQSTM1 [4] = test: as above
# In short: as §1
# A549-ACTB-RAB5A [5] = test: phenotypically active (imaging signature differs from DMSO and reproducible) at any of 0.3-9 uM (binary (1 = active, 0 = inactive)); higher = active
# In short: as §1
# A549-CANX-COX4 = test: as above
# In short: as §1
# A549-GM130-SQSTM1 [6] = test: as above
# In short: as §1
# A549-TP53BP1-CLTA = test: as above
# In short: as §1
# A549-TUBA1B-RELA [7] = test: as above
# In short: as §1
# HepG2-ACTB-RAB5A [8] = test: as above
# In short: as §1
# HepG2-CANX-COX4 = test: as above
# In short: as §1
# HepG2-GM130-SQSTM1 = test: as above
# In short: as §1
# HepG2-TP53BP1-CLTA = test: as above
# In short: as §1
# HepG2-TUBA1B-RELA = test: as above
# In short: as §1
# WPMY1-ACTB-RAB5A = test: as above
# In short: as §1
# WPMY1-CANX-COX4 = test: as above
# In short: as §1
# WPMY1-GM130-SQSTM1 [9] = test: as above
# In short: as §1
# WPMY1-TP53BP1-CLTA = test: as above
# In short: as §1
# WPMY1-TUBA1B-RELA = test: as above
# In short: as §1
# A549-GM130-SQSTM1 [10] = test: lowest phenotypically active concentration; higher = less potent
# In short: as §1
Structure (SMILES),lowest phenotypically active concentration (A549-ACTB-RAB5A [1]) [µM],lowest phenotypically active concentration (A549-TUBA1B-RELA [2]) [µM],lowest phenotypically active concentration (HepG2-ACTB-RAB5A [3]) [µM],lowest phenotypically active concentration (WPMY1-GM130-SQSTM1 [4]) [µM],phenotypically active (A549-ACTB-RAB5A [5]),phenotypically active (A549-CANX-COX4),phenotypically active (A549-GM130-SQSTM1 [6]),phenotypically active (A549-TP53BP1-CLTA),phenotypically active (A549-TUBA1B-RELA [7]),phenotypically active (HepG2-ACTB-RAB5A [8]),phenotypically active (HepG2-CANX-COX4),phenotypically active (HepG2-GM130-SQSTM1),phenotypically active (HepG2-TP53BP1-CLTA),phenotypically active (HepG2-TUBA1B-RELA),phenotypically active (WPMY1-ACTB-RAB5A),phenotypically active (WPMY1-CANX-COX4),phenotypically active (WPMY1-GM130-SQSTM1 [9]),phenotypically active (WPMY1-TP53BP1-CLTA),phenotypically active (WPMY1-TUBA1B-RELA),lowest phenotypically active concentration (A549-GM130-SQSTM1 [10]) [µM]
O=S(=O)(c1cccc2c(O)nccc12)N1CCCNCC1 [HA 1100 hydrochloride],3,9,9,9,1 (active),1 (active),0 (inactive),1 (active),1 (active),1 (active),1 (active),1 (active),1 (active),0 (inactive),1 (active),1 (active),1 (active),1 (active),1 (active),–
CC(C)c1cnn2c(NCc3ccccc3)cc(NCCCCCCN)nc12 [BS 181 dihydrochloride],9,9,–,–,1 (active),1 (active),0 (inactive),1 (active),1 (active),0 (inactive),0 (inactive),0 (inactive),0 (inactive),0 (inactive),0 (inactive),1 (active),0 (inactive),1 (active),1 (active),–
CCCCOc1c(C(=O)c2c(F)cc(C)cc2F)cnc2[nH]ncc12,≤ 0.3,≤ 0.3,3,–,1 (active),1 (active),1 (active),0 (inactive),1 (active),1 (active),0 (inactive),1 (active),1 (active),1 (active),1 (active),1 (active),0 (inactive),0 (inactive),1 (active),1
O=C1/C(=C\c2ccncc2)CCC/C1=C\c1ccncc1,3,–,9,3,1 (active),1 (active),1 (active),0 (inactive),0 (inactive),1 (active),1 (active),1 (active),1 (active),1 (active),1 (active),1 (active),1 (active),1 (active),1 (active),3
CCn1c(=O)n([C@H]2CCCN(c3nccc(-c4cc5ccccc5o4)n3)C2)c2ccccc21,3,9,–,–,1 (active),1 (active),1 (active),1 (active),1 (active),0 (inactive),0 (inactive),0 (inactive),0 (inactive),0 (inactive),0 (inactive),1 (active),0 (inactive),0 (inactive),0 (inactive),3
CC(C)(C)c1cc(C(=O)/C=C/c2ccc(C(=O)O)cc2)cc(C(C)(C)C)c1,≤ 0.3,1,≤ 0.3,≤ 0.3,1 (active),1 (active),1 (active),0 (inactive),1 (active),1 (active),1 (active),1 (active),1 (active),0 (inactive),1 (active),1 (active),1 (active),1 (active),1 (active),1
Cc1cc2c(F)c(Oc3ncnn4cc(OC[C@@H](C)OC(=O)[C@H](C)N)c(C)c34)ccc2[nH]1 [brivanib-alaninate],9,–,9,3,1 (active),1 (active),1 (active),1 (active),0 (inactive),1 (active),1 (active),1 (active),1 (active),1 (active),1 (active),1 (active),1 (active),1 (active),1 (active),9
Cc1nnc(-c2ccc3occ(-c4ccc(S(C)=O)cc4)c3c2)o1 (stereo not given),9,–,9,9,1 (active),1 (active),1 (active),1 (active),0 (inactive),1 (active),1 (active),1 (active),0 (inactive),1 (active),1 (active),1 (active),1 (active),1 (active),0 (inactive),9
CC1(C)O[C@@H]2C[C@H]3[C@@H]4C[C@H](F)C5=CC(=O)C=C[C@]5(C)[C@@]4(F)[C@@H](O)C[C@]3(C)[C@]2(C(=O)CO)O1 [fluocinolone acetonide],≤ 0.3,≤ 0.3,–,–,1 (active),1 (active),1 (active),1 (active),1 (active),0 (inactive),0 (inactive),0 (inactive),0 (inactive),0 (inactive),1 (active),0 (inactive),0 (inactive),0 (inactive),0 (inactive),≤ 0.3
CN(C)CC(=O)Nc1ccc2[nH]c(=O)c3ccccc3c2c1 [PJ 34 hydrochloride],9,9,9,9,1 (active),1 (active),1 (active),0 (inactive),1 (active),1 (active),1 (active),1 (active),1 (active),1 (active),1 (active),1 (active),1 (active),0 (inactive),1 (active),9
Cc1cc(F)c(Nc2ncnc3cc(OCc4ccccc4)ccc23)cc1O,9,9,–,–,1 (active),1 (active),1 (active),0 (inactive),1 (active),0 (inactive),0 (inactive),0 (inactive),0 (inactive),0 (inactive),0 (inactive),1 (active),0 (inactive),0 (inactive),1 (active),9
C/C(=N/NC(=N)N)c1ccc(NC(=O)Nc2ccc(/C(C)=N/NC(=N)N)cc2)cc1,3,3,3,9,1 (active),1 (active),1 (active),0 (inactive),1 (active),1 (active),1 (active),1 (active),1 (active),1 (active),1 (active),1 (active),1 (active),0 (inactive),0 (inactive),9
c1cc(-c2cc(C3CCNCC3)[nH]n2)ccn1,9,9,–,–,1 (active),1 (active),1 (active),0 (inactive),1 (active),0 (inactive),1 (active),0 (inactive),0 (inactive),0 (inactive),1 (active),1 (active),0 (inactive),0 (inactive),0 (inactive),3
Nc1ncnc2[nH]nc(Nc3ccc(F)cc3)c12,9,9,9,3,1 (active),1 (active),0 (inactive),0 (inactive),1 (active),1 (active),0 (inactive),1 (active),1 (active),1 (active),1 (active),1 (active),1 (active),1 (active),1 (active),–
COc1cc2ncnc(Nc3cccc(Br)c3)c2cc1OC,3,3,–,9,1 (active),1 (active),1 (active),1 (active),1 (active),0 (inactive),0 (inactive),1 (active),1 (active),1 (active),0 (inactive),1 (active),1 (active),1 (active),0 (inactive),9
"O=c1cc(-c2ccccc2)oc2c(O)c(O)ccc12 [7,8-Dihydroxyflavone]",9,9,9,9,1 (active),1 (active),0 (inactive),0 (inactive),1 (active),1 (active),1 (active),1 (active),0 (inactive),0 (inactive),1 (active),1 (active),1 (active),0 (inactive),1 (active),–
CCCCc1oc2ccc(NS(C)(=O)=O)cc2c1C(=O)c1ccc(OCCCN(CCCC)CCCC)cc1 [dronedarone],3,3,9,–,1 (active),1 (active),1 (active),0 (inactive),1 (active),1 (active),0 (inactive),1 (active),1 (active),1 (active),1 (active),1 (active),0 (inactive),1 (active),1 (active),3
C=C1C(=O)O[C@@H]2C=C(C)CCC=C(C)CC[C@@H]12 [Costunolide],9,–,9,9,1 (active),1 (active),0 (inactive),0 (inactive),0 (inactive),1 (active),1 (active),1 (active),1 (active),0 (inactive),1 (active),0 (inactive),1 (active),1 (active),1 (active),–
Nc1nccc(-c2ccc3noc(-c4ccc(Cl)cc4)c3c2)n1 [PIM-1 Inhibitor 2],3,–,–,9,1 (active),1 (active),1 (active),1 (active),0 (inactive),0 (inactive),0 (inactive),0 (inactive),1 (active),0 (inactive),1 (active),1 (active),1 (active),1 (active),1 (active),3
COc1cc2c(cc1NS(=O)(=O)c1ccc(Br)cc1C)n(C)c(=O)n2C,3,–,9,–,1 (active),1 (active),0 (inactive),1 (active),0 (inactive),1 (active),1 (active),1 (active),0 (inactive),1 (active),0 (inactive),0 (inactive),0 (inactive),0 (inactive),0 (inactive),–
C=C1CC[C@@H]2[C@](C)(CO)[C@H](O)CC[C@@]2(C)[C@@H]1C/C=C1/C(=O)OC[C@H]1O [Andrographolide],9,9,3,9,1 (active),1 (active),1 (active),0 (inactive),1 (active),1 (active),1 (active),1 (active),1 (active),1 (active),0 (inactive),0 (inactive),1 (active),0 (inactive),1 (active),3
COc1ccc(-c2cc(=O)c3c(O)cc(O)cc3o2)cc1O [Diosmetin],9,9,–,–,1 (active),1 (active),1 (active),0 (inactive),1 (active),0 (inactive),0 (inactive),0 (inactive),0 (inactive),1 (active),0 (inactive),1 (active),0 (inactive),1 (active),1 (active),9
CN(C)c1ccc(/C=C2\C(=O)Nc3ccccc32)cc1,9,9,–,3,1 (active),1 (active),1 (active),1 (active),1 (active),0 (inactive),0 (inactive),1 (active),1 (active),1 (active),1 (active),1 (active),1 (active),1 (active),0 (inactive),3

# From the supplement of paper PMC7411054
